{
  "source": "PubChem BioAssay AID720518",
  "about": "(National Center for Advancing Translational Sciences (NCATS), 2013)",
  "note": "Results filed as inconclusive are left out. A call without a number means that no potency is given here. Active and inactive are the calls of the source. Calls come from the whole dose curve.",
  "data": [
    {"experiment": "qHTS for Inhibitors of Cell Surface uPA Generation: Wild-type Protective Antigen (WT-PrAg) Counterscreen for Cherry-picked Compounds", "conditions": "cells, WT protective antigen toxicity counterscreen; series mostly up to 115 µM", "values": [
      {"compound": "O=C(CNC(=O)c1ccc(Br)o1)NNC(=O)c1ccccc1", "Potency": "inactive"},
      {"compound": "COC(=O)CCNS(=O)(=O)c1ccc2nsnc2c1", "Potency": "inactive"},
      {"compound": "C/C(=N\\NC(=O)c1ccccc1)c1c(C)[nH]n(-c2ccccc2)c1=O", "Potency": "inactive"},
      {"compound": "COc1ccc(N2CCN(S(=O)(=O)c3ccc4c(c3)NC(=O)CS4)CC2)cc1", "Potency": "inactive"},
      {"compound": "CCCCNC(=O)c1cc2c(-c3ccc(Cl)cc3)nn(C)c2s1", "Potency": "inactive"},
      {"compound": "CSCC[C@H](NC(=O)[C@H](Cc1ccccc1)n1c(=O)[nH]c2ccccc2c1=O)C(=O)N1CCC[C@H]1C(=O)O", "Potency": "inactive"},
      {"compound": "CCN(CC)CCNC(=O)/C(=C/c1cn(CC)c2ccccc12)NC(=O)c1cc(OC)c(OC)c(OC)c1", "Potency": "inactive"},
      {"compound": "O=C1C[C@@H]2CCN3C(=O)CCC[C@@H]([C@H]23)[C@H]1Cc1ccccc1", "Potency": "inactive"},
      {"compound": "O=C(O)CCCC(=O)NCCCCc1ccccc1", "Potency": "inactive"},
      {"compound": "CCCN1CCN(C2CCCCC2NS(=O)(=O)c2ccc(Cl)cc2)CC1", "note": "(centres undefined)", "Potency": "inactive"},
      {"compound": "COc1ccc(C(C(=O)NC2CCCC2)N(C(=O)c2ccoc2C)c2ccc(C)c(C)c2)cc1", "note": "(centres undefined)", "Potency": "inactive"},
      {"compound": "O=C(COC(=O)c1cc([N+](=O)[O-])ccc1NCCO)NCc1cccs1", "Potency": "inactive"},
      {"compound": "Cc1[nH]c2ccccc2c1C(=O)COC(=O)c1cccc(S(=O)(=O)N2CCCCC2)c1", "Potency": "inactive"},
      {"compound": "CSCC[C@H](NC(=O)[C@H](Cc1ccccc1)n1c(=O)[nH]c2ccccc2c1=O)C(=O)N1CCC[C@@H]1C(=O)O", "Potency": "inactive"},
      {"compound": "COc1ccc(C2=NS(=O)(=O)N(C)C(C(=O)NCc3ccccn3)=C2)cc1", "Potency": "inactive"},
      {"compound": "CCN(C(=O)CSc1ncnc2sccc12)c1c(N)n(Cc2ccccc2)c(=O)[nH]c1=O", "Potency": "inactive"},
      {"compound": "CCOc1ccccc1CN1CCCC(CNS(=O)(=O)c2ccc(OC)cc2)C1", "note": "(centres undefined)", "Potency": "inactive"},
      {"compound": "COc1ccc2c(c1)c1nnc(SCC(=O)Nc3ccccc3F)nc1n2C", "Potency": "inactive"},
      {"compound": "O=C(c1cc2cc([N+](=O)[O-])ccc2s1)N1CCOCC1", "Potency": "inactive"},
      {"compound": "CC(=O)NC(=S)Nc1ccc([N+](=O)[O-])cc1C", "Potency": "inactive"},
      {"compound": "CCC1(C)NC(=O)N(CC(=O)Nc2sc3c(c2C(N)=O)CCC3)C1=O", "note": "(centres undefined)", "Potency": "inactive"},
      {"compound": "COCCn1c(SCC(=O)Nc2ccc(F)cc2)nc2ccccc2c1=O", "Potency": "inactive"},
      {"compound": "CCc1ccccc1N1C(=O)CC(Sc2nccc(C)n2)C1=O", "note": "(centres undefined)", "Potency": "inactive"},
      {"compound": "CCOC(=O)CC(=O)CSc1nc2c(C)c(C)ccc2cc1C", "Potency": "inactive"},
      {"compound": "COc1ccc(NC(=O)c2cccnc2N2CCOCC2)cc1", "Potency": "inactive"},
      {"compound": "Cc1cc(C(=O)NP(=O)(N2CCOCC2)N2CCOCC2)c(C)n1C1CC1", "Potency": "inactive"},
      {"compound": "CCOC(=O)c1ccccc1N=Cc1c(O)c2ccccc2oc1=O", "Potency": "inactive"},
      {"compound": "O=C(NCc1ccc2c(c1)OCO2)c1ccccn1", "Potency": "inactive"},
      {"compound": "CCCCNC(=O)C1CCN(S(=O)(=O)c2c(C)noc2/C=C\\c2ccc(OC)cc2)CC1", "Potency": "inactive"},
      {"compound": "C=C(C)C(=O)O[C@H]1C/C(C)=C\\C(=O)/C=C(\\C)[C@H](O)[C@@H]2OC(=O)C(=C)[C@@H]21", "Potency": "inactive"},
      {"compound": "Cc1ccsc1/C=C(\\C#N)C(=O)NC1CCS(=O)(=O)C1", "note": "(centres undefined)", "Potency": "inactive"},
      {"compound": "COc1cc(CCC(=O)OCC(=O)NCc2ccccc2)cc(OC)c1OC", "Potency": "inactive"},
      {"compound": "CCC1=NN(C(=O)C(=O)Nc2ccc(OC)cc2)C(O)(C(F)(F)F)C1", "note": "(centres undefined)", "Potency": "inactive"},
      {"compound": "CC(=O)c1ccc(OCCCCOc2ccc(C(C)=O)cc2)cc1", "Potency": "inactive"},
      {"compound": "Cn1c(CN2CCCC2)nc2cc(NC(=O)COc3ccccc3)ccc21", "Potency": "inactive"},
      {"compound": "CC1(C)CC(=O)C([N+](=O)[O-])=C(NCCCC(=O)O)C1", "Potency": "inactive"},
      {"compound": "COC(=O)C(CCSC)NC(=O)Cn1ncc2c(=O)oc3ccccc3c21", "note": "(centres undefined)", "Potency": "inactive"},
      {"compound": "COc1ccc(Nc2nc(-c3ccccc3)c(C(=O)Nc3cccnc3)s2)cc1", "Potency": "inactive"},
      {"compound": "O=C(NCCCn1ccnc1)C(=O)NCC(c1cccnc1)N1CCN(c2ccc(F)cc2)CC1", "note": "(centres undefined)", "Potency": "inactive"}
    ]}
  ]
}
